# Hits are enriched below; roughly 1.2% of the tested compounds scored in any of these assays.
# GLD-1 TGE inh – GLD-1/TGE RNA complex disruptors, primary screen, biochemical, fluorescence polarization; Female germline-specific tumor suppressor gld-1 (Caenorhabditis elegans), Q17339; purified GLD-1 + fluorescein TGE RNA; inhibition, % at 5.96 µM; 0.44% of 320,000 active; AID 2280, 2010;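 active means percent inhibition above a per-plate cutoff, the plate mean of test compounds plus 3 SD, cut at about 30% in these data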;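 further: 0% = DMSO wells with GLD-1 and probe and 100% = wells lacking GLD-1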
# Target sequence (Q17339 whole entry, looked up): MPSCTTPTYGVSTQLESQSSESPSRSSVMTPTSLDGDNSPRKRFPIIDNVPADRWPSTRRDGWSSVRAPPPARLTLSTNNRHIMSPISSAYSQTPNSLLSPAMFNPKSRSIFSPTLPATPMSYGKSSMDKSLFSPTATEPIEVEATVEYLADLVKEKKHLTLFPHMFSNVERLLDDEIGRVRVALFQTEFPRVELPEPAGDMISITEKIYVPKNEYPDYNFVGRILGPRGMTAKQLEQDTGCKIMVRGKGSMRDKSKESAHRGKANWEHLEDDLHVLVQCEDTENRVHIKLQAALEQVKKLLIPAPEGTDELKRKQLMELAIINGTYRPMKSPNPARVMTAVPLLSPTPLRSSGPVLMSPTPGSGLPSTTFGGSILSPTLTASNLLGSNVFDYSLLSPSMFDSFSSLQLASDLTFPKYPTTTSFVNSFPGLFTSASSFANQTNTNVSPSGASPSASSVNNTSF
# LANA DNA inh – inhibitors of KSHV C-LANA binding to DNA, primary screen, biochemical, fluorescence polarization, FAM-LBS DNA, MBP-C-LANA, single point. AID 504423, 2011. inhibition, % at 9 µM. 0.078% of 340,000 active. Kaposi's sarcoma herpesvirus LANA C-terminal domain (residues 932-1162) DNA binding;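 active means highest replicate inhibition at or above 60% at 9 µM, even if other replicates fall short; inactive means all replicates below 60% inhibition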;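 further: 0% = neutral control wells and 100% = 4 µM acridine orange control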
# BCLXL inh – inhibitors of human Bcl-xL, primary screen, biochemical, fluorescence polarization, HTS | AID 2129, 2009 | inhibition, % at 10.9 µM | Bcl-2-like protein 1 (Homo sapiens), Q07817 | 0.7% of 320,000 active | GST-Bcl-xL / FITC-Bim BH3 peptide fluorescence polarization;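 active means inhibition above the mean of all tested compounds plus 3 SD, cutoff set per campaign, cut at about 30% in these data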;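 further: 0% = DMSO wells and 100% = unlabeled Bim-BH3 peptide competitor; inhibitors lower millipolarization by displacing the labeled peptide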
# Keap1-Nrf2 PPI – Keap1-Nrf2 protein-protein interaction inhibitors, primary screen, biochemical, fluorescence polarization, single point | Keap1 Kelch-Nrf2 peptide fluorescence polarization, 1536-well | Kelch-like ECH-associated protein 1 (Homo sapiens), Q14145 | 0.15% of 340,000 active | inhibition, % at 9.4 µM; in the data active means inhibition above about 12%; inconclusive means no clear call, values can overlap the other calls; inactive means below about 7.3%;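 further: human Keap1 Kelch domain with fluorescein labeled Nrf2 9mer peptide probe; 0% = neutral control wells and 100% = peptide positive control; higher means more block of Keap1 binding to Nrf2 peptide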
# E coli Lon inh – inhibitors of E. coli Lon protease, primary screen, biochemical, fluorescence polarization; inhibition, % at 7.94 µM; AID 602123, 2011; P0A9M0; purified E. coli Lon protease; 0.42% of 360,000 active; in the data active means inhibition above about 13%, passing the limit was not always enough;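 further: 0% = enzyme with probe and DMSO and 100% = no enzyme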
# MEX-5 binding – MEX-5 zinc finger RNA-binding disruptors – biochemical, C. elegans, fluorescence polarization, MLPCN library, primary screen; AID 1832, 2009; MEX-5/FITC-TCR2 RNA binding; stronger effect = lower value; 0.38% of 300,000 active; activity score (negative = inhibition of binding), % at 10 µM;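 active means inhibition past about -25% in most replicates, and total fluorescence under double the plate's negative control median, limit read from the data; inconclusive means replicates evenly split on the limit, or fluorescence at least double controls; inactive means too little inhibition in most replicates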;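 further: 0% = DMSO and -100% = 5 µM competing unlabeled TCR2 RNA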
# Numbers without * were called inactive; ? = inconclusive; . = no result given.
SMILES,GLD-1 TGE inh,LANA DNA inh,BCLXL inh,Keap1-Nrf2 PPI,E coli Lon inh,MEX-5 binding
O=C1NC(=O)C(=Cc2cn(CCOc3ccc4c(c3)OCO4)c3ccccc23)C(=O)N1,-3,11,29,-3,-17,-55*
CCOC(=O)[C@]1(C#N)[C@@H]2C=CC(C(C)=O)=CN2[C@@H](C(N)=O)[C@@H]1c1ccsc1,54*,6,88*,3,-9,-53*
O=C1NCN(c2ccccc2)C12CCN(C(c1cc3ccccc3o1)c1nnnn1Cc1ccccc1)CC2 (stereo not given),.,.,.,.,2,.
CCCN1CCc2cccc3c2[C@H]1Cc1ccc(O)c(O)c1-3,15,2,32*,-6,12,-84*
O=C(Cn1cc(C=C2C(=O)NC(=O)NC2=O)c2ccccc21)NCC1CCCO1 (stereo not given),-3,10,-2,12,-17,-36*
C=CCn1cc(C=C2C(=O)NC(=O)NC2=O)c2ccccc21,-30,7,30,6,-50,-37*
O=C1NC(=O)C(=Cc2ccc3c(c2)OCO3)C(=O)N1,-4,.,-4,.,.,-6
O=C(O)Cn1cc(C=C2C(=O)NC(=O)NC2=O)c2ccccc21,-3,-1,6,2,-16,3
O=C1NC(=O)C2(Cc3ccccc3N3CCCC32)C(=O)N1 (stereo not given),19,5,37*,8,-2,-12
O=C1NC(=O)C2(Cc3ccccc3N3CCCC32)C(=O)N1c1ccccc1 (stereo not given),11,3,19,-2,-8,-2
O=C1NC(=O)N(c2ccccc2)C(=O)/C1=C/C=C/c1ccco1,12,5,14,-13,-68,0
COc1ccc(OC)c(N2C(=O)/C(=C/c3ccco3)C(=O)NC2=S)c1,10,.,80*,.,.,-2
CN1C(=O)/C(=C/C=C/c2ccco2)C(=O)NC1=S,-8,60*,16,-26,-94,-80*
O=C1NC(=O)C(=Cc2coc3ccc(O)cc3c2=O)C(=O)N1,7,-1,6,-2,1,.
Cc1ccccc1-[n+]1c(-c2ccccc2)cc(-c2ccccc2)cc1-c1ccccc1,9,0,4,-3,-1,-1
Cc1cc(N2CCCCC2)ccc1C=C1C(=O)N(C)C(=S)N(C)C1=O,-9,-1,-14,-1,-11,3
CN1CCN(c2cccc3c2C(=O)c2ccccc2C3=O)CC1,.,1,.,4,-1,-6
Cc1ccc(NC2=NCCCS2)c(C)c1C,3,1,7,-4,-5,1
O=C1NC(=S)N(c2ccc(F)cc2)C(=O)/C1=C\c1ccoc1,.,88*,.,-19,-214,.
COc1ccc(-n2c(-c3ccccc3F)nc3ccccc3c2=O)cc1,.,.,.,.,-11,.
Cc1cc(N2CCCC2)ccc1C=C(C#N)C#N,-70,1,119*,-10,-25,?
COC(=O)C1=C(c2ccc(S(C)(=O)=O)cc2)C[C@@H]2CC[C@H]1N2C(=O)NCCS(C)=O (stereo not given in full),6,2,3,-7,-8,-2
COc1ccc(/C=C2/C(=O)NC(=O)N(Cc3ccco3)C2=O)cc1,-26,.,-5,.,.,-81*
CN1CCN(c2ccc3c(c2)S(=O)(=O)c2ccccc2C3=O)CC1,8,8,74*,1,-13,-2
Cc1ccc(OCCn2cccc2/C=C2/C(=O)NC(=O)N(Cc3ccco3)C2=O)cc1,-5,0,-5,-5,-85,-4
CCc1ccc(N2C(=O)NC(=O)/C(=C\c3cccn3CCOc3ccc(C(C)C)cc3)C2=O)cc1,-2,1,5,-1,-14,-36*
CC[C@@H](CO)C1CC2NC3CC4(c5ccccc5N(C)[C@@H]24)C(O)C31 (stereo not given in full),6,0,5,-3,9,0
Cn1cccc1/C=C1\C(=O)NC(=O)N(Cc2ccco2)C1=O,.,9,.,0,-44,-7
